# The whole screen tested about 260,000 compounds, of which about 1,500 (0.58%) were called active. Another 5% or so got no clear call; they are omitted. A selection follows. Potency and affinity values are given separately. A number with no mark means an inactive call.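 How the source made its calls: active means inhibition above a set limit at one or more doses, reproduced on every date tested; inconclusive means results disagree between test dates, or hit never tested in dose response; inactive means the rest.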
# Biological target: Virion infectivity factor (Human immunodeficiency virus type 1 group M subtype B (isolate BH10)) + Virion infectivity factor (Human immunodeficiency virus type 1 group M subtype B (isolate BRU/LAI)) + Virion infectivity factor (Human immunodeficiency virus type 1 group M subtype B (isolate PCV12)) + Virion infectivity factor (Human immunodeficiency virus type 1 group M subtype B (isolate HXB2)) + DNA dC->dU-editing enzyme APOBEC-3G (Homo sapiens) (UniProt P69720+P69721+P69722+P69723+Q9HC16)
# Assay: HIV-1 Vif–A3G interaction blockers – biochemical, TR-FRET, GST-Vif 1-94, biotin-A3G peptide, dose response retest, primary screen (AID 1117319);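 further: Vif residues 1-94 fused to GST binding biotinylated APOBEC3G peptide 110-148; 0% = full assay without inhibitor and 100% = GST in place of GST-Vif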
# Conditions: TR-FRET GST-Vif / biotin-A3G peptide binding; active compounds read high
row,Compound,inhibition [%]
1,Cc1c(Cl)cccc1Nc1nc(N)nc(CSC(=S)N2CCOCC2)n1,0.88
2,NS(=O)(=O)c1ccc(CCNS(=O)(=O)c2ccccc2)cc1,22.8
3,O=C(CSc1ccc2nnc(-c3ccncc3)n2n1)Nc1nccs1,-1.26
4,O=S(=O)(NCCN1CCCC1)c1ccc(C(F)(F)F)cc1,1.25
5,N#Cc1c(-c2cccc(Br)c2)cc(-c2ccco2)[nH]c1=O,15.1
6,N#Cc1c(-c2ccccc2)cc(-c2ccccc2)[nH]c1=O,-8.66
7,Cc1cc(-c2ccccc2)[nH]c(=O)c1C#N,-1.26
8,COc1ccc(-c2cc(C(F)(F)F)c(C#N)c(=O)[nH]2)cc1,-2.26
9,COC(=O)c1ccc(NC(=S)N2CCN(Cc3ccccc3)CC2)cc1,10.9
10,O=C(c1ccc(COc2ccc3ccccc3c2)o1)N1N=C(C(F)F)CC1(O)C(F)F (configuration not stated),-0.12
11,COc1cc2[nH]c(=S)nc(NCc3ccc(C)cc3)c2cc1OC,-6.65
12,O=C1C(O)=CC(=C(c2ccccc2)c2ccccc2)c2ccccc21,15.1
13,Cc1ccc2c(CC(=O)OCc3csc(C)n3)coc2c1,11.1
14,COc1cccc(OC)c1C(=O)OCC(=O)NCC(C)C,14.3
15,CCC1(C)N([O-])C(C)=C(c2ccccc2)[N+]1=O (configuration not stated),4.55
16,CC1(C)N([O-])C2=C(CCCC2)[N+]1=O,4.01
17,CCc1ccc(N(C(=O)c2csnn2)C(C(=O)NC(C)(C)C)c2ccccn2)cc1 (configuration not stated),0.91
18,O=C(c1n[nH]c(=O)c2ccccc12)N1CCN(Cc2ccc3c(c2)OCO3)CC1,4.07
19,CCN(CC(=O)Nc1c(F)cccc1F)C(=O)c1ccc(N2CCCC2=O)cc1,-13.8
20,Cc1csc(NC(=O)c2cc3ccccc3o2)n1,0.57
21,CCOC(=O)c1csc(NC(=O)c2cc3ccccc3o2)n1,0.78
22,Cc1ccc(OCC(=O)NCc2ccc3c(c2)OCO3)c([N+](=O)[O-])n1,8.23
23,CC(C)C(=O)Nc1nnc(Cc2ccccc2)s1,-2.22
24,CNC(=O)CC12CC3CC(CC(C3)C1)C2,6.4

row,Compound,inhibition [%]
1,CCN1CCC(=NNC(=O)c2ccco2)CC1,5.57
2,CCOP(=O)(OCC)c1nc(-c2cccc([N+](=O)[O-])c2)oc1N1CCCCC1,5.71
3,COc1ccc(CCn2c(C)cc(C(=O)CSc3nnnn3C)c2C)cc1,26.9
4,Cc1cc(C(=O)CSc2nnnn2C)c(C)n1CCc1ccc(F)cc1,15.4
5,CNC(=O)c1sccc1SCc1c(Cl)cccc1Cl,-1.14
6,Cc1nnc(SCC2=C(C(=O)O)N3C(=O)C(NC(=O)Cc4ccccc4)C3SC2)s1 (configuration not stated),7.27
7,CC1=C(C(=O)OCC(Cl)(Cl)Cl)N2C(=O)C(NC(=O)Cc3ccccc3)C2SC1 (configuration not stated),67.2
8,COc1ccccc1N1CC(C(=O)OCc2nc(N)nc(Nc3ccccc3)n2)CC1=O (configuration not stated),15.4
9,CC1(C(=O)N2CCOCC2)CCCCC1,-0.21
10,Cc1cc(C)cc(OCC(=O)Nc2cc(C)on2)c1,0.63
11,CCn1c(CNC(=O)c2cccc(C)c2)nnc1SCC(=O)NC1=NCCS1,-12
12,CCOC(=O)N1CCN(C(=O)COc2ccc(S(=O)(=O)NC(C)C)cc2)CC1,-4.61
13,CCCNS(=O)(=O)c1ccc(OCC(=O)N2CCC(C(=O)OCC)CC2)cc1,-4.14
14,O=C(Nc1ccc2c(c1)OCCO2)c1ccc(Cl)cc1,-3.98
15,CC(=O)c1cc2c(cc1NC(=O)c1cccc(S(=O)(=O)N3CCN(C)CC3)c1)OCO2,-12.7
16,C/C(=N\NC(=O)c1ccc(=O)[nH]n1)c1cccnc1,3.66
17,COc1ccc(-c2csc(COC(=O)C(C)(C)C)n2)cc1,-3.51
18,CC(C)(C)C(=O)OCc1nc(-c2ccc(Cl)cc2)cs1,-5.87
19,N#C/C(=C\c1ccc(-c2cccc([N+](=O)[O-])c2)o1)C(=O)Nc1nc(-c2cccs2)cs1,3.46
20,Cc1cccc(NC(=O)CN(C)S(=O)(=O)c2cccc3cccnc23)c1,2.4
21,Cc1cc(C#N)c(C)c(SCc2[nH]nc3c2C(c2ccccc2)C(C#N)=C(N)O3)n1 (configuration not stated),7.14
22,COC(=O)c1ccccc1NC(=O)CN1CCC(C)CC1,26.5
23,Cc1c(NC2=C(Cl)C(=O)N(c3ccccc3)C2=O)c(=O)n(-c2ccccc2)n1C,6.24

# Source: PubChem BioAssay AID1117319 (Southern Research Institute, 2015)
